Screening results as filed in PubChem BioAssay.
697 NFkB inh: inhibitors of the PMA/ionomycin-induced NF-kB reporter in 697 B cells; 697 B-cell NF-kB luciferase reporter, 16 h; inhibition, % at 4 µM; 0.33% of 330,000 active; in the data active means inhibition above about 35%
HIF act: HIF pathway transcriptional activation; U2OS HRE-luciferase reporter, luminescence; normalized: DMSO 0%, desferrioxamine 100%; activation, % at 7.5 µM (by protocol); 0.32% of 300,000 active; AID 1910;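 active means mean activation of at least 10% of the iron chelator positive control signal, with at least half of replicates also reaching 10%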
F508del corr: CFTR F508del correction in bronchial cells; CFBE cells, YFP halide quenching; stimulated with forskolin plus potentiator P3; % fluorescence drop versus neutral controls; activity (quench increase), % at 7.58 µM; 0.36% of 350,000 active; AID 720511;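 active means mean added fluorescence quench of at least 8% versus neutral control, with both replicates also reaching 8%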;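 further: cells transiently co-express mutant CFTR-F508del with the halide-sensitive YFP; corrector assay measuring rescue of mutant channel to the surface after 24 h compound exposure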
Jurkat NFkB inh: inhibitors of the PMA/ionomycin-induced NF-kB reporter in Jurkat cells; PMA/ionomycin-induced NF-kB luciferase reporter, luminescence; AID 435003; 0.53% of 330,000 active; inhibition, % at 4 µM; in the data active means inhibition above about 50%
Active calls of the source: *; / = no result shown; ! = not active in a repeat. Hits are enriched below; roughly 0.93% of the tested compounds scored in any of these assays.

SMILES	697 NFkB inh	HIF act	F508del corr	Jurkat NFkB inh
C=CCn1c(SCC(=O)N(C)C2CCS(=O)(=O)C2)nc2ccccc2c1=O (stereo not drawn)	10	0	19*	-6
C=CC1c2cc(OC)c(OC)cc2CC(C)N1Cc1ccc(OC)cc1 (stereo not drawn)	/	/	18*	/
COc1ccccc1NS(=O)(=O)c1ccc(C)c(C(=O)Nc2cc(C)on2)c1	-8	/	8.8*	0
Cc1ccc(NC(=S)N(Cc2cccs2)Cc2cc3cccc(C)c3[nH]c2=O)cc1	-77	889*	/	-3
O=C(N/N=C/c1cc([N+](=O)[O-])ccc1O)c1cccc2ccccc12	-61	11*	3	-2
CCN(CC)C(=O)c1oc2ccc(S(=O)(=O)N3CCCCCC3)cc2c1C	-27	0	-1	6
COc1cc(C2CC(=O)N(c3ccc(C)cc3)C(=O)C2)cc(OC)c1OC	-35	1	10*	21
Cc1ccc(S(=O)(=O)N2C[C@H]3[C@H]4C(=O)N(C)C(=O)[C@H]4CC(=O)[C@H]3[C@@H]2c2ccccc2F)cc1	/	/	8.4*	/
CCOC(=O)c1cc2sccc2n1CC(=O)Nc1ccc(OC)cc1	11	36*	/	0
CC(C)CNC(=O)[C@@]1(c2ccc([N+](=O)[O-])cc2)CC(=O)N(CC23CC4CC(CC(C4)C2)C3)[C@@H]1c1ccc(CO)cc1	/	/	2	/
CCc1cc2cc(C(=O)Nc3ccc(F)cc3)sc2s1	6	2	/	-48
C[C@@H]1CCCCO[C@H](CN(C)CC2CCCCC2)[C@H](C)CN([C@H](C)CO)C(=O)c2cc(NC(=O)C3CCCCC3)ccc2O1	/	/	2	/
Cc1ccc(CNC(=O)c2ccc(N3CCC4(CC3)CC(c3cccc(Br)c3)=NO4)c(NC(=O)c3ccc(Cl)c([N+](=O)[O-])c3)c2)cc1	9	/	-1	-5
CN(C)CCCNC(=O)C[C@H]1CC[C@@H]2[C@H](COC[C@H](O)CN2CC2CCCC2)O1	/	/	-2	/
O=C(N/N=C/c1cc(Cl)ccc1O)c1ccccc1Br	14	10*	/	-1
COc1ccc2c3c(n(C)c2c1)[C@H](CO)N(Cc1ccc(F)cc1)CC31CN(C)C1	/	/	-1	/
COCC#Cc1cnc2c(c1)C(=O)N([C@@H](C)CO)C[C@@H](C)[C@@H](CN(C)C(=O)CN1CCOCC1)O2	/	/	-2	/
O=C(C[C@H]1C=C[C@@H](NC(=O)Nc2ccc(C(F)(F)F)cc2)[C@@H](CO)O1)NCc1ccccn1	/	/	3	/
FC(F)(F)c1nc2ccccc2n2c(-c3ccc(Cl)cc3Cl)nnc12	-17	0	/	-5
COC(=O)C(NC(=O)c1c(C)nn(C)c1Cl)c1ccccc1 (stereo not drawn)	-16	609*	0	-16
C[C@@H]1CN([C@H](C)CO)C(=O)c2cc(/C=C/c3ccccc3)cnc2O[C@@H]1CN(C)Cc1cncnc1	/	/	0	/
COc1ccc(-c2coc3cc4oc(=O)cc(C)c4cc23)cc1F	-13	0	/	36
CC1(C)CCN2CCC(C)(C)c3c(O)ccc1c32	-22	3	38*	25
CCc1nc(C)cn1S(=O)(=O)c1ccc(Br)cc1	4	0	-4	-2
Cc1cc(C(=O)NCc2cc(F)cc3c2OCOC3)nn1C	6	0	2	8
SMILES	697 NFkB inh	HIF act	F508del corr	Jurkat NFkB inh
C[C@@H]1CN([C@H](C)CO)C(=O)c2cc(-c3ccncc3)cnc2O[C@@H]1CN(C)C(=O)c1ccncc1	/	/	-1	/
C[C@@H]1CN([C@@H](C)CO)C(=O)c2cccc(NC(=O)Nc3ccc(C(F)(F)F)cc3)c2O[C@H]1CN(C)S(C)(=O)=O	/	/	3	/
CO[C@@H]1CN(C)C(=O)c2cc(NC(=O)Cc3ccccc3)ccc2OC[C@H](C)NC[C@H]1C	/	/	3	/
CCN(CC)S(=O)(=O)c1ccc(N2CCOCC2)c(NC(=O)c2ccc(F)cc2)c1	17	0	2	-8
CCC(=O)N(C)C[C@@H]1Oc2cc(C#CCC3CCCC3)ccc2S(=O)(=O)N([C@@H](C)CO)C[C@H]1C	/	/	-1	/
COc1cccc(/C=N/NC(=O)CSc2ccccc2C)c1O	-7	12*	/	-3
C/C=C/c1ccc([C@@H]2[C@H](CO)N3CCCCN(S(=O)(=O)c4ccccc4)C[C@@H]23)cc1	/	/	31*	/
O=C(C1=C[C@@H](c2ccccc2)C[C@@H](OCc2ccc(CO)cc2)O1)N1CCN(Cc2ccc3c(c2)OCO3)CC1	4	3	8.8*!	44
Cc1ccc(Nc2nnc(-c3ccccc3N)o2)cc1C	-123	13*	1	-63
CCCn1c(SCC(=O)N2CCc3ccccc3C2)nc2c1c(=O)n(C)c(=O)n2C	2	735*	/	19
CC(C)(C)c1ccc(/C=C/C(=O)c2ccc(NC3=NCCCS3)cc2)cc1	-26	0	8.3*	-6
Nc1ccc(-c2nc3ccccc3s2)cn1	-96	1	-1	-133
CCOC(=O)/C(C#N)=C/C=C1\C=Cc2ccccc2N1CC	9	18*	-1	-15
CCC(=O)N(C)C[C@H]1Oc2cc(-c3cccc(F)c3)ccc2S(=O)(=O)N([C@H](C)CO)C[C@@H]1C	/	/	0	/
Cc1c2ccncc2cc2c1[nH]c1ccccc12	/	/	12*	/
CC(C)CC#Cc1ccc2c(c1)O[C@@H](CN(C)C(=O)Nc1ccccc1)[C@H](C)CN([C@@H](C)CO)S2(=O)=O	/	/	5	/
CCSc1nnc(N2C(=O)C(O)=C(C(=O)c3ccco3)C2c2cccc(OC)c2)s1 (stereo not drawn)	-13	0	9.3*	-7
CN(C)CCCN(C(=O)c1ccco1)c1nc(-c2ccc(Cl)cc2)cs1	1	1	8.1*	-23
C[C@H]1CN([C@@H](C)CO)C(=O)c2cc(C#CCN(C)C)cnc2O[C@@H]1CN(C)Cc1ccc(F)cc1	/	/	-2	/
